Experimental data reported in PubChem BioAssay (NCATS).
Results filed as inconclusive are left out. Activity calls are given as the source filed them. The call rests on the fitted dose curve; in most records, active means well fitted inhibition curve with a large enough effect; inconclusive means small, poorly fitted or top-dose-only effect; inactive means flat fitted curve, though single readings scatter.

Experiment: qHTS to identify inhibitors of the type 1 interferon - major histocompatibility complex class I in skeletal muscle: primary screen against the NCATS Pharmaceutical Collection (AID 1347407)
Conditions: human skeletal muscle cells, IFN-b-induced MHC-I HiBiT luminescence, 24 h; series mostly up to 92.2 µM
How it was run: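 Luminescence from HiBiT-tagged endogenous HLA-B*08:01 served as the read-out of IFN-beta-induced MHC class I in CRISPR-engineered C25cl48 myoblasts. Cells received 4 ng/ml IFN-beta plus compound (high final 46 uM, […]) for 24 h.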
For Oc1ccc2c3c1O[C@H]1[C@@H](O)C=C[C@H]4[C@@H](C2)NCC[C@@]341, the outcome was “inactive”. In the case of O=[N+]([O-])c1cc([N+](=O)[O-])c2ccccc2c1, the outcome is reported as “inactive”. With O=C1C(I)=CC(=C(c2cc(I)c(O)c(I)c2)c2ccccc2C(=O)O)C=C1I the outcome was “inactive”. For C=CCC1=C(C)C(OC(=O)C2C(C=C(C)C)C2(C)C)CC1=O (stereo not drawn), the outcome was “inactive”. In the case of CCCCC(CC)COC(=O)c1ccccc1C(=O)OCC(CC)CCCC (stereo not drawn), the outcome is reported as “inactive”. For CC(O)CN1CCN(CC(=O)[O-])CCN(CC(=O)[O-])CCN(CC(=O)[O-])CC1.[Gd+3] (stereo not drawn), the outcome was “inactive”. With CCOP(=O)(NC(C)C)Oc1ccc(SC)c(C)c1 (stereo not drawn) the outcome was “inactive”. For O=C(O)COc1nc(Cl)c(Cl)cc1Cl, the outcome was “inactive”. In the case of Nc1ccc(Sc2ccc(N)cc2)cc1, the outcome is reported as “inactive”. In the case of CC1(C)CC/C(=C/c2ccc(Cl)cc2)C1(O)Cn1cncn1 (stereo not drawn), the outcome is reported as “inactive”. For O=S(=O)(O)C(F)(F)C(F)(F)C(F)(F)C(F)(F)F, the outcome was “inactive”. For CCCCOC(=O)c1ccccc1C(=O)OCc1ccccc1, the outcome was “inactive”. With CCC1(CCC(C)C)C(=O)NC(=O)NC1=O the outcome was “inactive”. With O=C(Nc1ccccc1-c1ccc(Cl)cc1)c1cccnc1Cl the outcome was “inactive”. With CS(=O)(=O)c1ccc(C(=O)C2C(=O)CCCC2=O)c([N+](=O)[O-])c1 the outcome was “inactive”. With ClC1=C(Cl)[C@]2(Cl)[C@@H]3[C@@H]4C[C@@H]([C@H]5O[C@@H]45)[C@@H]3[C@@]1(Cl)C2(Cl)Cl the outcome was “inactive”. For CC(C)(C)NC[C@H](O)c1ccc(O)cc1Cl, the outcome was “inactive”. With CC(C)Oc1cccc(NC(=O)c2ccccc2C(F)(F)F)c1 the outcome was “inactive”.
